This is part of a sample that, as a whole, favours compounds with a hit. Of some 83,000 tested, about 20% had one in any assay.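 Testing used 96-well plates and a 48-hour single-concentration exposure. Example: -40 means 40% of the starting cells died.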 The source made the active and inactive calls. How the source made its calls: active means growth percent below 10; inactive means the rest.
Columns and labels:
Assay in all cases: NCI-60 one-dose screen, 48 h (100 = growth as untreated, 0 = no growth, -100 = all killed)
[1] = test system: DU-145 prostate; settings: 10 µM unless noted
[2] = test system: K-562 leukemia; settings: 10 µM unless noted
[3] = test system: MALME-3M melanoma; settings: 10 µM unless noted
[4] = test system: MDA-MB-231 breast; settings: 10 µM unless noted
[5] = test system: RXF 393 renal; settings: 10 µM unless noted
[6] = test system: SF-268 CNS; settings: 10 µM unless noted
[7] = test system: SF-295 CNS; settings: 10 µM unless noted
[8] = test system: SF-539 CNS; settings: 10 µM unless noted
[9] = test system: UACC-257 melanoma; settings: 10 µM
[10] = test system: M14 melanoma; settings: 10 µM unless noted
[11] = test system: HCT-15 colon; settings: 10 µM unless noted
[12] = test system: HT29 colon; settings: 10 µM unless noted
[13] = test system: SNB-75 CNS; settings: 10 µM unless noted
[14] = test system: SNB-19 CNS; settings: 10 µM unless noted
[15] = test system: U251 CNS; settings: 10 µM unless noted
[16] = test system: PC-3 prostate; settings: 10 µM unless noted
[17] = test system: SK-MEL-5 melanoma; settings: 10 µM unless noted
[18] = test system: UACC-62 melanoma; settings: 10 µM unless noted
[19] = test system: LOX IMVI melanoma; settings: 10 µM unless noted
[20] = test system: SK-MEL-28 melanoma; settings: 10 µM unless noted

Measured: growth

COc1ccc(NC(=O)CSc2nc3ccccc3c(=O)n2Cc2cc(OC)c(OC)c(OC)c2)cc1
inactive: [1] 95.6% | [2] 79.8% | [3] 88.2% | [4] 73.8% | [5] 82.9% | [6] 85.1% | [7] 106% | [8] 79% | [9] 94.3% | [10] 99.4% | [11] 89.5% | [12] 110% | [13] 66.3% | [14] 95.8% | [15] 97.7% | [16] 85.1% | [17] 87.5% | [18] 74.2% | [19] 94.5% | [20] 94%

O=C(O)C(Cc1ccccc1)N1C(=O)/C(=C/C(Cl)=C/c2ccc([N+](=O)[O-])cc2)SC1=S (configuration not stated)
inactive: [1] 35% | [4] 29.5% | [6] 19.2% | [7] 88.8% | [8] 29.6% | [9] 18.1% | [11] 41.2% | [12] 30.8% | [13] 43% | [14] 32.2% | [16] 31.2%
active: [2] 9.61% | [3] 3.53% | [5] -47.1% | [10] -13.7% | [15] 8.38% | [17] 2.03% | [18] -56.4% | [19] -74.2% | [20] 3.14%

COc1cc(C(=O)/C=C/c2cc(C(=O)c3cc(OC)c(OC)c(OC)c3)ccc2OC)ccc1N
active: [2] 4.22% | [3] -36.1% | [5] -32.5% | [6] -28.1% | [7] 9.88% | [8] -53.2% | [9] -11.9% | [10] -52.9% | [11] -10.2% | [12] -58.3% | [14] -7.07% | [15] -79.9% | [16] -20.6% | [17] -83.3% | [18] -79.8% | [19] -78.8% | [20] -53.4%
inactive: [1] 26.7% | [4] 23.1% | [13] 29.5%

COc1c(NC[C@H]2OC(O)[C@H](O)[C@@H](O)[C@@H]2O)c(=O)c1=O (some centres not stated)
inactive: [1] 115% | [2] 96.4% | [3] 92.9% | [4] 106% | [5] 96.6% | [6] 102% | [7] 107% | [8] 94.1% | [9] 102% | [10] 108% | [11] 107% | [12] 118% | [13] 70.9% | [14] 109% | [15] 95.4% | [17] 100% | [18] 96.6% | [19] 95.5% | [20] 107%

CC/C(=C(\c1ccc(O)cc1)c1ccc(OCCN(C)CCN(C)C(=O)CCC(=O)c2c(C)[nH]c(/C=C3\N=C(c4ccc[nH]4)C=C3OC)c2C)cc1)c1ccccc1
active: [2] 5.83% | [4] 9.16%
inactive: [1] 46.9% | [3] 55.4% | [5] 66.1% | [6] 69.8% | [7] 95.9% | [8] 63.2% | [9] 104% | [10] 20.7% | [11] 34.3% | [12] 15.5% | [13] 92.4% | [14] 108% | [15] 63.2% | [16] 61.4% | [17] 78.2% | [18] 14.2% | [19] 33.6% | [20] 61.7%

COc1ccc(/C=C/C(=O)c2cc(OC)c(OC)c(OC)c2)cc1OCc1cn(Cc2ccc(F)cc2)nn1
active: [2] 7.36% | [8] 6.59% | [12] 4.82%
inactive: [1] 59.3% | [3] 92.1% | [4] 81.8% | [5] 72.2% | [6] 79.3% | [7] 68.4% | [9] 98.3% | [10] 87.7% | [11] 23.8% | [13] 27.5% | [14] 78.4% | [15] 19.3% | [16] 35.1% | [17] 80.8% | [18] 64.4% | [19] 13.3% | [20] 87.3%

Cc1ccc2c(c1)C(=O)C(c1c(-c3[nH]c(=O)c4ccc(C)cc4c3O)c(O)c3ccccc3c1O)=NC2=O
active: [1] -58.7% | [3] -39.1% | [4] -6.31% | [5] -10.8% | [6] 9.4% | [15] -16.2%
inactive: [2] 10.7% | [7] 49.9% | [8] 61.1% | [9] 63.1% | [10] 35.7% | [11] 13.7% | [12] 21.7% | [13] 14.4% | [14] 26.3% | [17] 25.8% | [18] 29.5% | [19] 12.1% | [20] 34.9%

O=C(NNC(=S)Nc1ccccc1)c1ccccn1
active: [18] 5%
inactive: [1] 42.9% | [2] 28.6% | [3] 24.2% | [4] 43.5% | [5] 35.4% | [6] 36.7% | [7] 42.1% | [8] 31.5% | [9] 18.9% | [10] 25.3% | [11] 22.8% | [12] 57.2% | [13] 67.5% | [14] 52.2% | [15] 20.4% | [16] 34.4% | [17] 13.8% | [20] 46%

COc1cccc(NC(=O)c2sc3nc4c(cc3c2N)CCCC4)c1
inactive: [1] 13% | [2] 12.2% | [3] 17% | [4] 51.9% | [6] 49.5% | [7] 35.4% | [9] 64.5% | [10] 16.6% | [11] 20.8% | [12] 41.5% | [13] 18.2% | [14] 39.4% | [15] 19.8% | [16] 19.2% | [17] 26.3% | [18] 33.2% | [20] 48.9%
active: [5] 7.62% | [8] -12.8%

Cc1sc(N=Nc2ccc(N(C)C)cc2)[n+]([O-])c1C
inactive: [1] 102% | [2] 121% | [3] 91.2% | [4] 96.2% | [5] 79.7% | [6] 95.7% | [7] 106% | [8] 100% | [9] 105% | [10] 99.8% | [11] 100% | [12] 103% | [13] 82.5% | [14] 99.5% | [15] 99% | [16] 95.2% | [17] 99% | [18] 99.2% | [20] 102%

Clc1ccc2c(c1)NC1(CCSc3ccccc31)n1nccc1-2 (configuration not stated)
inactive: [1] 103% | [2] 97.4% | [3] 85.8% | [4] 98.1% | [5] 119% | [6] 94.8% | [7] 97.4% | [8] 92.4% | [9] 97.4% | [10] 96.6% | [11] 98.5% | [12] 90.9% | [13] 95.5% | [14] 102% | [15] 88.6% | [16] 81% | [17] 99.4% | [18] 94.7% | [20] 98.4%

COc1cccc(-c2nc3sccn3c2-c2ccnc(NCCCNS(=O)(=O)c3ccccc3)n2)c1
inactive: [1] 52.1% | [2] 25.5% | [3] 36.4% | [4] 59.5% | [5] 67.1% | [6] 62.7% | [7] 55% | [8] 70.4% | [9] 65.7% | [10] 25.2% | [11] 29.7% | [12] 29.4% | [13] 92.6% | [14] 95.5% | [15] 71% | [16] 61.6% | [18] 14.2% | [19] 28.9% | [20] 43.4%
active: [17] 9.71%

COc1ccc(Cn2c(SC)nc(=O)n(Cc3ccc(Cl)cc3)c2=O)cc1
inactive: [1] 103% | [2] 92.6% | [3] 95.1% | [4] 99.4% | [5] 107% | [6] 94.1% | [7] 59.7% | [8] 106% | [9] 102% | [10] 98.6% | [11] 98.5% | [12] 121% | [13] 80.7% | [14] 97% | [15] 93.2% | [17] 107% | [18] 87.7% | [19] 87.5% | [20] 102%

COc1ccc(C(=O)/C=C/c2cccc([N+](=O)[O-])c2)c(OC)c1
active: [2] 8.25% | [5] -33.8% | [8] 8.09% | [11] -47.2% | [12] -3.14% | [15] -16.2% | [19] -73.3%
inactive: [1] 25.3% | [3] 70.5% | [4] 34.7% | [6] 25% | [7] 35.5% | [9] 66.4% | [10] 30.6% | [13] 35.2% | [14] 17% | [17] 41.4% | [18] 31.5% | [20] 69.4%

COc1cc(OC)c(C(=O)/C=C/c2cccc(C#N)c2)c(OC)c1
inactive: [1] 15.3% | [2] 13.7% | [3] 35.4% | [4] 17.1% | [6] 13.5% | [9] 32.2% | [13] 17.3% | [14] 14.8% | [16] 32.1% | [18] 10.9% | [20] 34.4%
active: [5] -3.8% | [7] 1.75% | [8] -7.41% | [10] 6.71% | [11] 3.28% | [12] 8.61% | [15] 8.67% | [17] 7.71% | [19] -6.01%

O=C(CCl)NCCNc1nccc(Nc2ccc(S(=O)(=O)Nc3ccccn3)cc2)n1
inactive: [1] 14.4% | [2] 17% | [3] 10.2% | [5] 36.9% | [7] 36.2% | [9] 31.5% | [13] 32.5% | [14] 17.4% | [16] 36.3% | [20] 38%
active: [4] 2.46% | [6] 9.86% | [8] -15.2% | [10] 3.17% | [11] 4.99% | [12] 4.37% | [15] -68.1% | [17] -41.6% | [18] 5.42% | [19] -64.1%

Source: PubChem BioAssay (NCI)
